Reference: the supplement of paper PMC6897291
Where a name gives a salt, the structure may show the parent alone.

What was measured:
U-2932 [1] = test: growth inhibition by drug alone (1 - RLU/untreated control) (fraction); higher = stronger inhibition; settings: 177Lu-lilotomab satetraxetan 0 ug/ml
In short: (§1)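 Growth inhibition was calculated from RealTime-Glo RLU against untreated no-drug wells. Values equal 1 − RLU/mean of 48 untreated no-drug wells per plate, read daily from day 3 after 1 h at 37°C. RIVA and U-2932 cells, with or without 18 h pretreatment by a radiolabelled anti-CD37 antibody conjugate (~600 MBq/mg; 0.5 µg/ml RIVA, 1 µg/ml U-2932), were washed and plated at 3,000 cells/well on compound-printed plates at 10/100 nM (RIVA) or 10/1,000 nM (U-2932).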

RIVA [2] = test: as above; settings: 177Lu-lilotomab satetraxetan 0 ug/ml
In short: as §1

U-2932 [3] = test: growth inhibition by drug plus 177Lu-lilotomab satetraxetan (1 - RLU/untreated control) (fraction); higher = stronger inhibition; settings: 177Lu-lilotomab satetraxetan 1 ug/ml
In short: as §1

RIVA [4] = test: as above; settings: 177Lu-lilotomab satetraxetan 0.5 ug/ml
In short: as §1

Compound | growth inhibition by drug alone (U-2932 [1]; 10 nM, time (day): 3) | growth inhibition by drug alone (U-2932 [1]; 10 nM, time (day): 4) | growth inhibition by drug alone (U-2932 [1]; 10 nM, time (day): 5) | growth inhibition by drug alone (U-2932 [1]; 10 nM, time (day): 6) | growth inhibition by drug alone (U-2932 [1]; 1000 nM, time (day): 3) | growth inhibition by drug alone (U-2932 [1]; 1000 nM, time (day): 4) | growth inhibition by drug alone (U-2932 [1]; 1000 nM, time (day): 5) | growth inhibition by drug alone (U-2932 [1]; 1000 nM, time (day): 6) | growth inhibition by drug alone (RIVA [2]; 10 nM, time (day): 3) | growth inhibition by drug alone (RIVA [2]; 10 nM, time (day): 4) | growth inhibition by drug alone (RIVA [2]; 10 nM, time (day): 5) | growth inhibition by drug alone (RIVA [2]; 10 nM, time (day): 6) | growth inhibition by drug alone (RIVA [2]; 100 nM, time (day): 3) | growth inhibition by drug alone (RIVA [2]; 100 nM, time (day): 4) | growth inhibition by drug alone (RIVA [2]; 100 nM, time (day): 5) | growth inhibition by drug alone (RIVA [2]; 100 nM, time (day): 6) | growth inhibition by drug plus 177Lu-lilotomab satetraxetan (U-2932 [3]; 10 nM, time (day): 3) | growth inhibition by drug plus 177Lu-lilotomab satetraxetan (U-2932 [3]; 10 nM, time (day): 4) | growth inhibition by drug plus 177Lu-lilotomab satetraxetan (U-2932 [3]; 10 nM, time (day): 5) | growth inhibition by drug plus 177Lu-lilotomab satetraxetan (U-2932 [3]; 10 nM, time (day): 6) | growth inhibition by drug plus 177Lu-lilotomab satetraxetan (U-2932 [3]; 1000 nM, time (day): 3) | growth inhibition by drug plus 177Lu-lilotomab satetraxetan (U-2932 [3]; 1000 nM, time (day): 4) | growth inhibition by drug plus 177Lu-lilotomab satetraxetan (U-2932 [3]; 1000 nM, time (day): 5) | growth inhibition by drug plus 177Lu-lilotomab satetraxetan (U-2932 [3]; 1000 nM, time (day): 6) | growth inhibition by drug plus 177Lu-lilotomab satetraxetan (RIVA [4]; 10 nM, time (day): 3) | growth inhibition by drug plus 177Lu-lilotomab satetraxetan (RIVA [4]; 10 nM, time (day): 4) | growth inhibition by drug plus 177Lu-lilotomab satetraxetan (RIVA [4]; 10 nM, time (day): 5) | growth inhibition by drug plus 177Lu-lilotomab satetraxetan (RIVA [4]; 10 nM, time (day): 6) | growth inhibition by drug plus 177Lu-lilotomab satetraxetan (RIVA [4]; 100 nM, time (day): 3) | growth inhibition by drug plus 177Lu-lilotomab satetraxetan (RIVA [4]; 100 nM, time (day): 4) | growth inhibition by drug plus 177Lu-lilotomab satetraxetan (RIVA [4]; 100 nM, time (day): 5) | growth inhibition by drug plus 177Lu-lilotomab satetraxetan (RIVA [4]; 100 nM, time (day): 6)
O=C(O[C@@H]1Cc2c(O)cc(O)cc2O[C@@H]1c1cc(O)c(O)c(O)c1)c1cc(O)c(O)c(O)c1 [(-)-Epigallocatechin gallate] | 0.0464 | -0.0176 | -0.149 | -0.234 | -0.0141 | -0.0657 | -0.154 | -0.12 | -0.0443 | -0.156 | -0.418 | -0.714 | -0.587 | -0.43 | -0.44 | -0.545 | -0.0356 | 0.00037 | -0.03 | -0.022 | 0.0188 | 0.036 | 0.0512 | 0.127 | 0.452 | 0.532 | 0.55 | 0.559 | 0.363 | 0.454 | 0.47 | 0.474
c1ccc2c(-c3cnn4cc(-c5ccc(N6CCNCC6)cc5)cnc34)ccnc2c1 | -0.114 | -0.118 | -0.0883 | 0.0163 | -0.0225 | -0.0275 | -0.0302 | 0.125 | -0.24 | -0.273 | -0.265 | -0.249 | -0.167 | -0.254 | -0.224 | -0.213 | -0.113 | -0.0441 | 0.0116 | 0.0932 | -0.0291 | -0.0174 | 0.0152 | 0.209 | 0.399 | 0.521 | 0.544 | 0.537 | 0.307 | 0.408 | 0.431 | 0.436
C#Cc1cccc(Nc2ncnc3cc(OCCOC)c(OCCOC)cc23)c1 [Erlotinib HCl] | 0.33 | 0.251 | 0.131 | 0.0458 | 0.731 | 0.715 | 0.655 | 0.621 | 0.349 | 0.233 | 0.131 | -0.221 | 0.656 | 0.642 | 0.6 | 0.46 | 0.195 | 0.2 | 0.208 | 0.267 | 0.712 | 0.704 | 0.691 | 0.685 | 0.595 | 0.534 | 0.536 | 0.524 | 0.791 | 0.81 | 0.788 | 0.724
COc1ccc(-c2ccc3c(N4CCOCC4)nc(N4C[C@@H](C)O[C@@H](C)C4)nc3n2)cc1CO | 0.119 | 0.133 | 0.0721 | 0.0015 | 0.602 | 0.481 | 0.389 | 0.407 | 0.0903 | 0.0995 | 0.0433 | -0.131 | 0.104 | 0.122 | 0.0472 | -0.0784 | 0.0319 | 0.069 | 0.0942 | 0.161 | 0.496 | 0.409 | 0.361 | 0.434 | 0.514 | 0.598 | 0.603 | 0.621 | 0.475 | 0.552 | 0.55 | 0.529
O=C1C(Cl)=C(NCCN2CCOCC2)C(=O)c2ncccc21 | 0.114 | 0.106 | 0.0132 | 0.0178 | 0.227 | 0.184 | 0.124 | 0.0852 | 0.0132 | 0.0904 | -0.00365 | -0.238 | 0.102 | 0.139 | 0.12 | 0.0933 | 0.114 | 0.165 | 0.247 | 0.272 | 0.201 | 0.211 | 0.241 | 0.349 | 0.584 | 0.632 | 0.638 | 0.641 | 0.591 | 0.62 | 0.626 | 0.631
C[C@]12CC[C@@H]3c4ccc(O)cc4C[C@@H](CCCCCCCCC[S+]([O-])CCCC(F)(F)C(F)(F)F)[C@H]3[C@@H]1CC[C@@H]2O (stereo partly specified) | 0.0173 | -0.00253 | -0.129 | -0.212 | -0.176 | -0.0393 | -0.0718 | -0.153 | -0.00571 | -0.0298 | -0.0782 | -0.352 | -0.0427 | -0.0179 | -0.055 | -0.154 | -0.00503 | 0.0303 | 0.0351 | 0.137 | -0.274 | -0.0121 | 0.0312 | 0.0757 | 0.418 | 0.515 | 0.523 | 0.531 | 0.466 | 0.525 | 0.532 | 0.5
CC1(CN2CCC(n3c(=O)[nH]c4ccccc43)CC2)OCc2ccccc2-n2cccc21 (stereo unspecified) | -0.00689 | -0.027 | -0.0586 | -0.0906 | -0.241 | -0.0399 | -0.126 | -0.115 | -0.0853 | -0.102 | -0.143 | -0.225 | -0.307 | -0.303 | -0.319 | -0.374 | -0.0386 | 0.0346 | 0.0781 | 0.0987 | -0.0292 | 0.0476 | 0.0675 | 0.175 | 0.576 | 0.59 | 0.612 | 0.612 | 0.521 | 0.568 | 0.6 | 0.609
Nc1nc(F)nc2c1ncn2[C@@H]1O[C@H](CO)[C@@H](O)[C@@H]1O [Fludarabine (Fludara)] | 0.0811 | 0.031 | -0.102 | -0.129 | 0.0221 | 0.000892 | -0.0649 | -0.0258 | 0.0792 | 0.0421 | 0.0106 | -0.266 | -0.264 | -0.213 | -0.187 | -0.228 | 0.0486 | 0.0769 | 0.126 | 0.16 | 0.00481 | 0.105 | 0.131 | 0.185 | 0.546 | 0.58 | 0.591 | 0.585 | 0.504 | 0.553 | 0.573 | 0.585
CS(=O)(=O)c1ccc(C(=O)Nc2ccc(Cl)c(-c3ccccn3)c2)c(Cl)c1 [Vismodegib (GDC-0449)] | 0.11 | 0.072 | -0.091 | -0.101 | 0.0775 | 0.075 | 0.0248 | 0.00134 | 0.089 | 0.121 | 0.101 | -0.0572 | -0.253 | -0.16 | -0.186 | -0.299 | 0.055 | 0.116 | 0.202 | 0.219 | 0.117 | 0.138 | 0.194 | 0.297 | 0.631 | 0.647 | 0.682 | 0.672 | 0.538 | 0.568 | 0.591 | 0.608
NC(=O)Nc1cc(-c2cccc(F)c2)sc1C(=O)N[C@H]1CCCNC1 | 0.0534 | 0.00627 | -0.197 | -0.0587 | 0.942 | 0.955 | 0.959 | 0.962 | 0.0596 | 0.0145 | -0.0537 | -0.23 | 0.0812 | 0.0623 | 0.0116 | -0.14 | -0.0183 | 0.0423 | 0.122 | 0.155 | 0.964 | 0.971 | 0.974 | 0.978 | 0.318 | 0.362 | 0.396 | 0.43 | 0.139 | 0.161 | 0.178 | 0.185
N#CC[C@H](C1CCCC1)n1cc(-c2ncnc3[nH]ccc23)cn1 | 0.018 | 0.0281 | -0.0548 | -0.139 | -0.0929 | -0.0506 | -0.111 | -0.125 | 0.0229 | -0.0212 | -0.0792 | -0.268 | -0.143 | -0.098 | -0.128 | -0.247 | 0.00599 | 0.0333 | -0.193 | 0.112 | -0.166 | -0.0146 | -0.0674 | -0.122 | 0.32 | 0.445 | 0.469 | 0.488 | 0.269 | 0.379 | 0.376 | 0.348
Cn1c(=O)c(F)c(Nc2ccc(I)cc2F)c2c(=O)n(C[C@@H](O)CO)cnc21 | 0.14 | 0.135 | 0.0576 | -0.0158 | 0.131 | 0.169 | 0.099 | 0.12 | 0.0885 | 0.0594 | -0.0237 | -0.205 | -0.0966 | -0.077 | -0.161 | -0.342 | 0.103 | 0.169 | 0.176 | 0.21 | 0.189 | 0.254 | 0.249 | 0.347 | 0.522 | 0.484 | 0.489 | 0.487 | 0.579 | 0.588 | 0.55 | 0.496
N#Cc1c(O)c2c(-c3ccc(-c4ccccc4O)cc3)csc2[nH]c1=O | 0.111 | 0.0478 | -0.0374 | -0.062 | 0.0299 | -0.017 | -0.0537 | 0.0109 | 0.017 | -0.0012 | -0.079 | -0.317 | -0.44 | -0.357 | -0.367 | -0.39 | 0.00586 | 0.0777 | 0.105 | 0.108 | 0.0618 | 0.0835 | 0.123 | 0.191 | 0.57 | 0.613 | 0.615 | 0.612 | 0.402 | 0.488 | 0.487 | 0.49
Nc1ccccc1NC(=O)c1ccc(CNC(=O)OCc2cccnc2)cc1 [Entinostat (MS-275, SNDX-275)] | 0.036 | 0.00325 | 0.00221 | 0.0268 | 0.833 | 0.861 | 0.874 | 0.887 | -0.0286 | -0.0282 | -0.046 | -0.113 | 0.288 | 0.217 | 0.174 | 0.114 | 0.053 | 0.0586 | 0.0668 | 0.217 | 0.855 | 0.89 | 0.908 | 0.928 | 0.486 | 0.568 | 0.585 | 0.591 | 0.604 | 0.62 | – | –
